Measured values published in the supplement of paper PMC8975748.
Structures can show the parent of a compound that is named as a salt.

These molecules were tested on Saccharomyces cerevisiae BY4741 SeMeCo community (assay: z-score of subpopulation abundance vs DMSO median, subpopulation auxotrophic for LU; higher = larger share of this subpopulation than in DMSO controls). Conditions: 10 µM; 24 h; SM minimal medium; subpopulation (auxotrophy): LU.
Protocol: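 Fluorescent four-plasmid SeMeCo (self-establishing metabolically cooperating S. cerevisiae BY4741 community; plasmids pH-mRuby2, pL-mWasabi, pU-eCFP, pM-TagRFP657) was grown 24 h in minimal SM medium with each Selleck FDA-approved drug at 10 µM in 384-well plates. Cells were fixed and imaged by high-content confocal microscopy. For each auxotrophic subpopulation (and the prototroph), a z-score gives the deviation from the DMSO vehicle-control population median.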

| SMILES | z-score of subpopulation abundance |
| --- | --- |
| CN(C)[C@@H]1C(=O)C(C(N)=O)=C(O)[C@@]2(O)C(=O)C3=C(O)c4c(O)cccc4[C@@](C)(O)[C@H]3[C@H](O)[C@@H]12 [Oxytetracycline (Terramycin)] | 0.73 |
| Nc1nc(N)nc(NC2CC2)n1 [Cyromazine] | 0.73 |
| C[N+]1(C)[C@@H]2C[C@@H](OC(=O)[C@H](CO)c3ccccc3)C[C@H]1[C@@H]1O[C@@H]12 [Methscopolamine] | 0.27 |
| CN(C)C(=O)Oc1ccc[n+](C)c1 [Pyridostigmine Bromide] | 0.57 |
| CN(C)[C@@H]1C(=O)C(C(N)=O)=C(O)[C@@]2(O)C(=O)C3=C(O)c4c(O)cccc4[C@@](C)(O)[C@H]3[C@H](O)[C@@H]12 [Oxytetracycline Dihydrate] | -0.6 |
| Oc1cc(Cl)ccc1Oc1ccc(Cl)cc1Cl [Triclosan] | -0.23 |
| CN(C)[C@@H]1C(=O)C(C(N)=O)=C(O)[C@@]2(O)C(=O)C3=C(O)c4c(O)cccc4[C@@](C)(O)[C@H]3C[C@@H]12 [Tetracycline HCl] | -0.24 |
| CC[C@H]1CN2CC[C@]3(C(=O)Nc4ccccc43)[C@@H]2C[C@@H]1/C(=C\OC)C(=O)OC [Rhynchophylline] | 0.24 |
| CC(C)N(CCC(C(N)=O)(c1ccccc1)c1ccccn1)C(C)C (centres undefined) [Disopyramide] | -0.22 |
| CC[C@H]1[C@@H]2C[C@H]3[C@@H]4N(C)c5ccccc5[C@]45C[C@@H]([C@@H]2[C@H]5O)N3[C@@H]1O [Ajmaline] | -0.26 |
| CN1[C@@H]2C[C@@H](OC(=O)[C@H](CO)c3ccccc3)C[C@H]1[C@@H]1O[C@@H]12 [Scopolamine HBr trihydrate] | -0.6 |
| O=C(O[C@H]1C[C@H]2CC[C@@H](C1)[N+]21CCCC1)C(O)(c1ccccc1)c1ccccc1 [Trospium chloride] | -0.24 |
| CNC1CC(N)C(O)C(OC2OC(CO)C(O)C3OC4(OC(C(N)CO)C(O)C(O)C4O)OC23)C1O (centres undefined) [Hygromycin B] | 0.34 |
| COc1ccc(C=O)cc1 [p-Anisaldehyde] | -0.64 |
| CN(C)C(=O)Oc1cccc([N+](C)(C)C)c1 [Neostigmine Bromide] | 0.79 |
| CC(=O)O[C@H]1C[C@@H]2CC[C@@H]3[C@H](CC[C@@]4(C)[C@H]3C[C@H]([N+]3(C)CCCCC3)[C@@H]4OC(C)=O)[C@@]2(C)C[C@@H]1[N+]1(C)CCCCC1 [Pancuronium dibromide] | 0.2 |
| CCCCCCCCCCCCCCCC[n+]1ccccc1 [Cetylpyridinium Chloride] | 4.67 |

| SMILES | z-score of subpopulation abundance |
| --- | --- |
| C#C[C@]1(O)C=C[C@H]2[C@@H]3CCC4=CC(=O)CC[C@@H]4[C@H]3CC[C@@]21CC [Gestodene] | -0.97 |
| CC(NC(C)(C)C)C(=O)c1cccc(Cl)c1 (centres undefined) [Amfebutamone (Bupropion) HCl] | 0.12 |
| CCN(CC)CCOC(=O)C(O)(c1ccccc1)c1ccccc1 [Benactyzine hydrochloride] | 1.57 |
| COc1ccc(C(CN(C)C)C2(O)CCCCC2)cc1 (centres undefined) [Venlafaxine] | 0.97 |
| COc1ccc2c(c1)[C@]13CCCC[C@@H]1[C@H](C2)N(C)CC3 [Dextromethorphan hydrobromide hydrate] | 0.05 |
| Nc1ccncc1 [4-Aminopyridine] | 0.6 |
| CN1[C@@H]2CC[C@H]1C[C@@H](OC(=O)[C@H](CO)c1ccccc1)C2 [Hyoscyamine] | 0.31 |
| CC(=O)OCC1=C(C(=O)O)N2C(=O)C(N)C2SC1 (centres undefined) [7-Aminocephalosporanic acid] | 0.09 |
| COc1ccc2[nH]cc(CCN)c2c1 [5-Methoxytryptamine] | 1.01 |
| C=CC[C@]1(O)CC[C@H]2[C@@H]3CCC4=CC(=O)CCC4=C3C=C[C@@]21C [Altrenogest] | -0.55 |
| CCN1CC2(OC(=O)c3ccccc3NC(C)=O)CCC(OC)C34C1C(CC23)C1(O)CC(OC)C2CC4C1(O)C2OC (centres undefined) [Lappaconitine] | 0.55 |
| CC[C@@]1(O)C(=O)OCc2c1cc1n(c2=O)Cc2cc3ccccc3nc2-1 [Camptothecin] | -0.54 |
| CN1c2ccccc2C(NCCCCCCC(=O)O)c2ccc(Cl)cc2S1(=O)=O (centres undefined) [Tianeptine sodium] | -0.24 |
| C=C[C@H]1CN2CC[C@H]1C[C@H]2[C@H](O)c1ccnc2ccccc12 [Cinchonidine] | 0.59 |
| C[CH2][Hg][S]c1ccccc1C(=O)[O-].[Na+] [Thimerosal] | 11.1 |
| COC(=O)C1=CCCN(C)C1 [Arecoline HBr] | 0.1 |
| C[C@@H]1O[C@@H](O[C@H]2C[C@@H](O)[C@]3(CO)[C@H]4[C@H](O)C[C@]5(C)[C@@H](C6=CC(=O)OC6)CC[C@]5(O)[C@@H]4CC[C@]3(O)C2)[C@H](O)[C@H](O)[C@H]1O [Ouabain] | -0.53 |
